TDP-43 yeast inh: inhibitors of TDP-43 toxicity in yeast | Potency, µM (titrated, usually from 46.1 µM), for the others: top-dose growth rescue (activation), usual class: activators | actives 1.8% (n = 410,000) | TDP-43 expressing yeast growth rescue, BacTiter-Glo, 24 h; further: % of control where 0% means no effect; nearly all actives have a fitted effect of over 50% in size
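Readout is BacTiter-Glo luminescence of cell growth, so inhibitors register as activators. TDP-43-expressing yeast at OD600=0.02 in galactose medium, after raffinose pregrowth to mid-log, were incubated with compound for 24 hr at 30 deg C.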
FUS suppressor: rescues growth of FUS-expressing yeast | S. cerevisiae FUS-expressing, growth rescue, OD600, 24 h | Potency, µM (series often up to 76.6 µM), hits mostly activators | actives 0.24% (n = 390,000);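 further: plate controls were DMSO vehicle for no effect and reference control for full effect; nearly all actives have a fitted effect of over 55% in size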
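Toxicity suppression screen in FUS-yeast. Cells induced with 2% galactose, starting OD 0.005, treated 24hr at 30C with compounds at multiple final concentrations; growth by OD600.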
aSyn rescue: rescues yeast growth from alpha-synuclein toxicity. Potency, µM (series often up to 46.1 µM), for the others: at the highest dose growth rescue (activation), actives largely listed as activators. AID 652106. Yeast expressing alpha-synuclein, growth rescue, BacTiter-Glo, 24 h. actives 0.14% (n = 370,000); further: % of control where 0% means no effect; nearly all actives have a fitted effect of over 65% in size
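Galactose-induced alpha-syn yeast (OD600=0.02, raffinose-pregrown) + pinned cpd, 24 hr, 30 deg C; growth by BacTiter-Glo luminescence. Growth restoration scores as activation.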
Abeta yeast res: compounds reversing amyloid beta toxicity in yeast; yeast expressing A-beta42, growth rescue, OD600, 48 h; response scale: 0% DMSO, 100% iron-clioquinol control; Potency, µM (titrated, usually from 46.1 µM), hits mostly activators; actives 0.063% (n = 410,000); further: nearly all actives have a fitted effect of over 55% in size
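Growth rescue measured by 600 nm absorbance after 48 h yeast culture at 30 C with compound. Values normalized between DMSO and an equimolar ferric chloride plus clioquinol control.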
The depositor's hits bear a star; i = inactive; ? = inconclusive; / = not tested or not shown; ! = not active in a repeat; [ ] = dose if it differs, or a comment. The list is not random: actives were taken first. Their share in the collection is about 2.1%. The call rests on the fitted dose curve; in most records, active means well fitted curve in the direction sought with a large enough effect; inconclusive means small, poorly fitted or top-dose-only effect, or another doubt; inactive means no such curve, though single readings can be large; an effect the other way counts as inactive or inconclusive. Potency means the concentration at half of the fitted maximal effect.

SMILES	TDP-43 yeast inh	FUS suppressor	aSyn rescue	Abeta yeast res
CN(C)C(=O)CC12CC3CC(C1)CC(CC(=O)N(C)C)(C3)C2	17%	i	1%	i
CC(=O)Oc1ccc(-c2nc3cc(Cl)ccc3c(=O)o2)cc1	4µM*	i	0%	i
CC(=O)c1cc(CN2C(=O)c3ccccc3C2=O)cs1	14µM*	i	21%	i
CC(C)(C)c1ccc(C(=O)O/N=C(\N)c2ccccc2)cc1	3.2µM*	i	-49%	i
CC(=O)c1ccc(NC(=S)N2c3ccccc3CC2C)cc1 (stereo not given)	16µM*	i	?	i
CCn1c(=O)[nH]n(C/C(C)=C\c2c[n+](Cc3ccc4c(c3)OCO4)c(N)[nH]2)c1=O	/	i	/	/
Cc1ccc(C)c(N2CCN(C(=O)NCc3noc4ccc(C)cc34)CC2)c1	?	i	/	i
Cc1cccc(C)c1NC(=O)C(c1ccncc1)n1c(=O)c(-c2cc3ccccc3[nH]2)nc2ccccc21 (stereo not given)	14µM*	?	5%	i
CCOC(=O)C1CCN(C(=O)c2cc3cc(Cl)ccc3[nH]2)CC1	16µM*	i	1%	i
NC(=O)c1cn(-c2ccccc2)nc1-c1cccnc1	13µM*	i	0%	i
O=S(=O)(Nc1ccc2c(c1)OCO2)c1cccc(Br)c1	13µM*	/	10%	i
O=C(O)/C=C/C(=O)Nc1ccc2c(c1)C(=O)c1ccccc1C2=O	?	i	22µM*	?
CC(O)(c1ccccc1)[N+]1(CC(=O)c2ccccc2)C=CC=C1 (stereo not given)	/	/	4%	/
O=S1(=O)CCOC[C@H](Cc2ccccc2)N1Cc1cccc(Cl)c1	?	i	17%	i
CC(O)(c1cccc(F)c1)c1nc(-c2cccc(C(F)(F)F)c2)cs1 (stereo not given)	-94%	i	-44%	i
CN=C(Nc1cc(Cl)ccc1Cl)SC1CC(=O)N(c2ccc(C(=O)OC)cc2)C1=O (stereo not given)	25µM*	?	?	?
Oc1cccc(Nc2ccccc2)c1	13µM*	i	13%	i
O=[N+]([O-])c1ccc(N2CCN(Cc3ccccc3)CC2)c2c1no[n+]2[O-]	35µM*	i	14%	i
COc1ccc(OCCCC(=O)ON=C(N)c2ccccc2Cl)cc1	10µM*	i	4%[1.84 µM]	i
COCCCNC(=O)C[C@H]1C[C@@]2(C(=O)OC)C(=C[C@H](C(C)C)O[C@@H]2C2CC2)N(Cc2ccc(Cl)cc2Cl)C1=O	/	28µM*	/	/
Cc1ccnc(NS(=O)(=O)c2ccc(NC(=O)Cc3cccs3)cc2)n1	14%	?	4%	i
CCC[C@@H](/C=C/C(=O)OC(C)(C)C)Sc1ccccc1OC	/	i	/	/
COc1cc(NC(=O)c2csc(-c3ccncc3)n2)cc(C(=O)Nc2cccc(C(F)(F)F)c2)c1	20µM*	?	1%	i
Cc1snc(SCC(=O)c2ccc([N+](=O)[O-])cc2)c1C#N	22µM*	i	2%	i
O=C(C1CCCN(S(=O)(=O)c2ccc([N+](=O)[O-])cc2)C1)N1CCN(Cc2ccccc2)CC1 (stereo not given)	/	i	/	/
SMILES	TDP-43 yeast inh	FUS suppressor	aSyn rescue	Abeta yeast res
C=C1C(=O)[C@]23C[C@H]1CCC2[C@]1(C)C(=O)CC[C@@](C)(C(=O)O)C1C[C@@H]3O (stereo not given in full)	13µM*	i	16µM*	i
CCOC(=O)CC[C@@]1(C(=O)OCC)C[C@@H](CC(=O)N2CCOCC2)C(=O)N2CCCC=C21	/	i	/	/
COc1ccc(C2C(C#N)=C(N)N(c3ccccc3)C3=C2C(=O)CCC3)cc1Cn1cc([N+](=O)[O-])cn1 (stereo not given)	-12%	25µM*	-10%	i
CCC(Oc1ccccc1F)C(=O)N1CCC(c2nc3ccccc3s2)CC1 (stereo not given)	25µM*	i	/	i
CCCc1cnc(N2CCN(C(=O)c3ccccc3)CC2)nc1	11µM*	i	7%	i
COc1ccc(C2(C)NC(=O)N(Cc3cc(Cl)cc4c3OCOC4)C2=O)cc1OC (stereo not given)	-7%	35µM*	-6%	i
Cc1[nH]nc(N=CC2=C(O)CC(C)(C)CC2=O)c1-c1ccc(Cl)cc1	16µM*!	i	?	i
COc1cc(OC)c(OC)cc1/C=C/c1nc2cc3ccccc3cc2c(=O)n1-c1ccc(F)cc1F	29%	i	/	i
Fc1cc(F)cc(-c2c(-c3ccccc3)ncc3ccc(F)cc23)c1	35µM*	i	-16%	i
COCCCNC(=O)C1CCN(C(=O)c2ccc(-n3ccc4ccccc43)s2)CC1	11%	i	/	i
O=C(CSc1nnc2[nH]c(=O)cc(-c3ccccc3)n12)Nc1cc(C(F)(F)F)ccc1Cl	?	i	/	i
COc1ccc(OC)c(NC(=O)c2csc(Cl)c2OC)c1	20µM*	?	6%	i
CCOC(=O)c1ccc(N2C(=O)C3C(C2=O)C(C(=O)c2ccc(Cl)cc2)N2CCCC32)cc1 (stereo not given)	-1%	13µM*	3%	i
Cc1ccc(C(=O)Nc2nc3c(s2)CCCC3)o1	14µM*	i	-27%	i
Cc1ccc(C(=O)NCC#N)cc1	-1%	i	-1%	i
Cc1c(C(=O)N2CCN(S(=O)(=O)c3ccccc3)CC2)oc2ccccc12	16µM*	i	4%	i
Cn1c(=NN=Cc2ccccc2OCCO)sc2ccccc21	13µM*	i	5%	i
N#CCC[C@H]1CC[C@]2(CCCN(S(=O)(=O)c3ccccc3)C2)O1	/	i	/	/
O=C(Cc1ccc(OCCCc2ccccc2)cc1)NO	/	/	0%	/
COc1ccc(C2=CC3=C(Br)C(=O)C(C)(OC(=O)c4ccc(Cl)nc4)C(=O)C3=CO2)cc1 (stereo not given)	14µM*	i	-15%	i
CCOc1ccc(CCN2C(=S)N([C@@H](Cc3ccc(O)cc3)CN3CCC[C@@H]3CN3C(=S)NC[C@@H]3Cc3ccccc3)C[C@@H]2Cc2ccccc2)cc1	0%	?	-29%	i
COc1ccc(/C(O)=C/C(=O)C(=O)NNC(=O)C(O)(c2ccccc2)c2ccccc2)cc1	2%	28µM*	8%	i
COc1ccc(OC)c(-c2csc(NC(=O)Cc3ccccc3)n2)c1	?	i	-6%	i
CCOC(=O)C1CCCN(C(=S)Nc2ccc(Nc3ccccc3)cc2)C1 (stereo not given)	22µM*	?	?	?
CN(C)c1ccc(/C=C/c2c(Br)cnc3ccccc23)cc1	/	/	-7%	/
CCOC(=O)[C@]12CCCC=C1N(CCCOC)C(=O)[C@@H]2CC(=O)N1CCCC1	/	i	/	/
CC(C)[C@H](N)C(=O)N[C@H]1CCC2C3CC=C4C[C@@H](O)CC[C@]4(C)C3CC[C@@]21C (stereo not given in full)	-18%	i	1%	i
CCOc1cc2c(cc1O)CCC1C2CCC2(C)C(O)CCC12 (stereo not given)	16µM*	/	1%	i
CC1=C(C(=O)N(C)C)CC(CC(=O)NCc2cccc3ccccc23)C(=O)N1Cc1ccc(C(C)(C)C)cc1 (stereo not given)	0%	?	6%	i
